The record followed here is ChEMBL document CHEMBL2218924, “A broad activity screen in support of a chemogenomic map for kinase signalling research and drug discovery” (Biochem J, 2013).

For experiment [1], the target named is Mitogen-activated protein kinase 11 (Homo sapiens) (UniProt Q15759). The following applies: at 1 µM.
Experiment [2] has the same target. The following applies: at 10 µM.
For experiment [3], the target named is T1, Mitogen-activated protein kinase 13 (Homo sapiens) (UniProt O15264).
T1 sequence (whole entry): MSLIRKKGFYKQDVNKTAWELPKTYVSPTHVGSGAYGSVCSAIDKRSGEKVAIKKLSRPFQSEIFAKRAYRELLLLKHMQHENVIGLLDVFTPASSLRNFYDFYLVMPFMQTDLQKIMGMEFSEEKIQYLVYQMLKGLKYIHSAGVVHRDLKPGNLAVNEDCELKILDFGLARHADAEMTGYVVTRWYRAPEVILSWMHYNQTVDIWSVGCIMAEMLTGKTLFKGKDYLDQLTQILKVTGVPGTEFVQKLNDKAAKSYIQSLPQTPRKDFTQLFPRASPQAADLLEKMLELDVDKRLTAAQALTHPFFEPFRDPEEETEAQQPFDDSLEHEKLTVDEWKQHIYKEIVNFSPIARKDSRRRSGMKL
The settings on record: at 1 µM.

Experiment [4] deals with T1, Mitogen-activated protein kinase 13 (Homo sapiens). The settings on record: at 10 µM.
Experiment [5] deals with T2, Serine/threonine-protein kinase Sgk1 (Homo sapiens) (UniProt O00141).
T2 sequence (whole entry): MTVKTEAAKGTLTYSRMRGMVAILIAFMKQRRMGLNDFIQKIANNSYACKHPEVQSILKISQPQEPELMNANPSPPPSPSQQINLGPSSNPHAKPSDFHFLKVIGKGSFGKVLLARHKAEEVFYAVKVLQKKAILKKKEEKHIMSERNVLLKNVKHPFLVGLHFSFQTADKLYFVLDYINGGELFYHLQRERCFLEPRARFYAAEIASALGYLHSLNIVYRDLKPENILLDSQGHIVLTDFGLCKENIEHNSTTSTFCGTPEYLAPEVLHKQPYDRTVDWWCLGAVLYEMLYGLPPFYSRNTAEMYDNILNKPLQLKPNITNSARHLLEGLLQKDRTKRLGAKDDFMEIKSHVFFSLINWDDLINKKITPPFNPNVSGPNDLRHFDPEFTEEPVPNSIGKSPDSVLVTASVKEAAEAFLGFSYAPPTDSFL
The settings on record: at 1 µM.

In experiment [6] the target is T2, Serine/threonine-protein kinase Sgk1 (Homo sapiens). The following applies: at 10 µM.
For experiment [7], the target named is T3, Serine/threonine-protein kinase Sgk2 (Homo sapiens) (UniProt Q9HBY8).
T3 sequence (whole entry): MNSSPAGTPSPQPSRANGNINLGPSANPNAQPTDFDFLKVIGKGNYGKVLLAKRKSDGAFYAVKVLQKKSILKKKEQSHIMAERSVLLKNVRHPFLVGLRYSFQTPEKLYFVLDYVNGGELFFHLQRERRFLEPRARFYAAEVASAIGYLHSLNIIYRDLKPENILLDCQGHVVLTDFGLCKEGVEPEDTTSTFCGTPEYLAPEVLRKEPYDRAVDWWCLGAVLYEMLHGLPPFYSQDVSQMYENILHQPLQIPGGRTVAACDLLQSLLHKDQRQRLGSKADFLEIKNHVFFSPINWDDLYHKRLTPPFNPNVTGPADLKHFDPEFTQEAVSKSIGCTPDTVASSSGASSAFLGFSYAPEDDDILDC
The settings on record: at 1 µM.

For experiment [8], the target named is T3, Serine/threonine-protein kinase Sgk2 (Homo sapiens). The settings on record: at 10 µM.
The target in experiment [9] is T4, Serine/threonine-protein kinase Sgk3 (Homo sapiens) (UniProt Q96BR1).
T4 sequence (whole entry): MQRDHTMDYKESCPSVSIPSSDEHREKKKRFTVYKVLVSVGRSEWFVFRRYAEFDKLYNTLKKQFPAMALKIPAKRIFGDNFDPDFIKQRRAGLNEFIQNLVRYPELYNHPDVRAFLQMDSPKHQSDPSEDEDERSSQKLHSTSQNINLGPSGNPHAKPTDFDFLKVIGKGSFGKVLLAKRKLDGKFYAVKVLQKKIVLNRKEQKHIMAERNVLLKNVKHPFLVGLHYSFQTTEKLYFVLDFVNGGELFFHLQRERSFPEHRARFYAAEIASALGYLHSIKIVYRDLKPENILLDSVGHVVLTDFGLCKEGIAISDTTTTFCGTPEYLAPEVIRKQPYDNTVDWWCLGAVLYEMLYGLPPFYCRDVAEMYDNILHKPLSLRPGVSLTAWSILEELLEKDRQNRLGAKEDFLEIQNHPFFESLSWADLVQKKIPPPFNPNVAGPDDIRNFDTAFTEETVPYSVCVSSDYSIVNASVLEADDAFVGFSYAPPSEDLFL
The following applies: at 10 µM.

Experiment [10] addresses Serine/threonine-protein kinase SIK1 (Homo sapiens) (UniProt P57059). The settings on record: at 1 µM.
Experiment [11] shares this target. The following applies: at 10 µM.
The target in experiment [12] is SRSF protein kinase 1 (Homo sapiens) (UniProt Q96SB4). The settings on record: at 1 µM.
For experiment [13] the target is unchanged. The settings on record: at 10 µM.
Experiment [14] concerns the target SRSF protein kinase 2 (Homo sapiens) (UniProt P78362). The settings on record: at 1 µM.
Experiment [15] has the same target. The following applies: at 10 µM.
In experiment [16] the target is Serine/threonine-protein kinase 33 (Homo sapiens) (UniProt Q9BYT3). The following applies: at 1 µM.
The target is the same in experiment [17]. The following applies: at 10 µM.
The target of experiment [18] is Serine/threonine-protein kinase PLK2 (Homo sapiens) (UniProt Q9NYY3). The following applies: at 1 µM.
The target is the same in experiment [19]. The settings on record: at 10 µM.
Experiment [20] has as its target Tyrosine-protein kinase SYK (Homo sapiens) (UniProt P43405). The following applies: at 1 µM.

Serine/threonine-protein kinase SIK1 (Homo sapiens), sequence (P57059 whole entry): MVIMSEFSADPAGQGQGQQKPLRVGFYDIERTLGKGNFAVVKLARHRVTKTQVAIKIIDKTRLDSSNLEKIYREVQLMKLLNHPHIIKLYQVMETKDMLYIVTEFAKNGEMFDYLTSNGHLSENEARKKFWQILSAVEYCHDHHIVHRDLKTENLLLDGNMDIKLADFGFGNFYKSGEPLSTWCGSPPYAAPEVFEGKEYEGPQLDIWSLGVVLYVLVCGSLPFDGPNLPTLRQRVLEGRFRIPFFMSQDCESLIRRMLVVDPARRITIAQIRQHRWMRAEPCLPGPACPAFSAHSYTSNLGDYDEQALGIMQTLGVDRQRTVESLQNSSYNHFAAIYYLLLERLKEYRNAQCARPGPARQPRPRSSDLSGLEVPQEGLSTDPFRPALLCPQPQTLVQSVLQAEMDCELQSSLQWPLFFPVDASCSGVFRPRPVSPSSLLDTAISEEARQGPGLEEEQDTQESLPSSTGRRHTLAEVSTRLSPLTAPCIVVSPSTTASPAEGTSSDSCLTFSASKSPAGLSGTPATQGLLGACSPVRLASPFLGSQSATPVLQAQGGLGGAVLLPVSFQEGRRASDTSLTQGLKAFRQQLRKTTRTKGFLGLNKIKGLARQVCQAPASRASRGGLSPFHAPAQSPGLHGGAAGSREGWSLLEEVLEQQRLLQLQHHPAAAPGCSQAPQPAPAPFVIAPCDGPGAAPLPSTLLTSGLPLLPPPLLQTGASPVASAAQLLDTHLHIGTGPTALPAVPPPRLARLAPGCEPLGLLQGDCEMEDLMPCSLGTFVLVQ
Mitogen-activated protein kinase 11 (Homo sapiens), sequence (Q15759 whole entry): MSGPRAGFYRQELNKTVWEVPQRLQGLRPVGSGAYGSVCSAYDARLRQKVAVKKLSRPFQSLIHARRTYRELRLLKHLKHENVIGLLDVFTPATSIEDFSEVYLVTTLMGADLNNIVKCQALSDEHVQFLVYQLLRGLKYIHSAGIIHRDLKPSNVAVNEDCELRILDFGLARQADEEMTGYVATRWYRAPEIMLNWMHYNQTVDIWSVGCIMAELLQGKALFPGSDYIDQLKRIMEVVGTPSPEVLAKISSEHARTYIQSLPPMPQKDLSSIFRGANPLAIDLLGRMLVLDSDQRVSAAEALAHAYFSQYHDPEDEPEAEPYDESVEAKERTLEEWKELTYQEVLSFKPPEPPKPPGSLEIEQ
Serine/threonine-protein kinase PLK2 (Homo sapiens), sequence (Q9NYY3 whole entry, looked up): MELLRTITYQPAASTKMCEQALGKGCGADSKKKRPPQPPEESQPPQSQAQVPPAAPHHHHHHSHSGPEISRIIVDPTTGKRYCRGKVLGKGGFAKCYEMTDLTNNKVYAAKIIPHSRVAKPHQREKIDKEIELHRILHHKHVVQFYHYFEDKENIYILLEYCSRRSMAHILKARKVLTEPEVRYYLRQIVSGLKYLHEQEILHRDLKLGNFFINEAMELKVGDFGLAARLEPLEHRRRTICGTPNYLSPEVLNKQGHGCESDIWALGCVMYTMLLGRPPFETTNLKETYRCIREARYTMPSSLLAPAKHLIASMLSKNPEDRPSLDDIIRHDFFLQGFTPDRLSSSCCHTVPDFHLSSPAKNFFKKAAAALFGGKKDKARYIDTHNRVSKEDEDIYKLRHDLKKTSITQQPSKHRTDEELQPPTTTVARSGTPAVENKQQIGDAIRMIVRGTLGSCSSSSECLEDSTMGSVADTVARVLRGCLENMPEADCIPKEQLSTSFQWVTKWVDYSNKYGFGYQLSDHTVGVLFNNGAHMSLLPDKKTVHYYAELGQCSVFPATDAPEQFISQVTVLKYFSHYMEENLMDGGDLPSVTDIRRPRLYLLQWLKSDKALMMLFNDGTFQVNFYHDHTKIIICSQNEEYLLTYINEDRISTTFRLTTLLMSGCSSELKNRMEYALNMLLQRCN
SRSF protein kinase 2 (Homo sapiens), sequence (P78362 whole entry, looked up): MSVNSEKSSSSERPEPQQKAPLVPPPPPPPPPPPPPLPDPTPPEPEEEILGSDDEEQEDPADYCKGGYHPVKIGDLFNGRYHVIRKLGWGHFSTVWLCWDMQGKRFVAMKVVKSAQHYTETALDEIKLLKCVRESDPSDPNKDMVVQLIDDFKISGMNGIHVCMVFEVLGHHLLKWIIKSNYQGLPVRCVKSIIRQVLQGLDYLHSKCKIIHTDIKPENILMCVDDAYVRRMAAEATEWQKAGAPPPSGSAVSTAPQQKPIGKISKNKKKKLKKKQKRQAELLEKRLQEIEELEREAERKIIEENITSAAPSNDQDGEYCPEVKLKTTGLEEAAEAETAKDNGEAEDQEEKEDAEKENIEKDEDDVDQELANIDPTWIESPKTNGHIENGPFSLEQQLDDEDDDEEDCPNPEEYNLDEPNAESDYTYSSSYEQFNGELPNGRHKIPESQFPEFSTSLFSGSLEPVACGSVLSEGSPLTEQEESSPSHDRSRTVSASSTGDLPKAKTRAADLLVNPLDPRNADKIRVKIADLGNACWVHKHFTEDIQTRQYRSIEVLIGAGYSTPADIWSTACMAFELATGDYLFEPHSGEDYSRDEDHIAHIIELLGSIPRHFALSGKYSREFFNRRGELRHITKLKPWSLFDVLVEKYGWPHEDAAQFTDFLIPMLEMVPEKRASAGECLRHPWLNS
SRSF protein kinase 1 (Homo sapiens), sequence (Q96SB4 whole entry): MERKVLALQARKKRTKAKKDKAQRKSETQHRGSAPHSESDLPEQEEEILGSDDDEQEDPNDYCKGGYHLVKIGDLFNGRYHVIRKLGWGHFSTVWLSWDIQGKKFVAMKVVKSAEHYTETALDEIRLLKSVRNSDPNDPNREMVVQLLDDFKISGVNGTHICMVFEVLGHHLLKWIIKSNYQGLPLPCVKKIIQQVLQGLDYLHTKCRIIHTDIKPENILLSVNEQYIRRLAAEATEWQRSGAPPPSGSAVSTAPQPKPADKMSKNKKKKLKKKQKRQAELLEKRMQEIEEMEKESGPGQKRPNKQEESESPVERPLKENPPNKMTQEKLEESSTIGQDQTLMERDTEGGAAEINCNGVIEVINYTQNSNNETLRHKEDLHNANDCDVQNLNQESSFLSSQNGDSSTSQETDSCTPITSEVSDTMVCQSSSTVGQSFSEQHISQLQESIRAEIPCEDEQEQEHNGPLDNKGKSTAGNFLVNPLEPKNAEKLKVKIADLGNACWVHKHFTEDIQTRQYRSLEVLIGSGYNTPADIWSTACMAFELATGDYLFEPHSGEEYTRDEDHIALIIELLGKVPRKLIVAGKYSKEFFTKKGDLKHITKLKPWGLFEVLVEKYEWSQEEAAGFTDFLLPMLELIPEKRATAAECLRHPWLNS
Serine/threonine-protein kinase 33 (Homo sapiens), sequence (Q9BYT3 whole entry, looked up): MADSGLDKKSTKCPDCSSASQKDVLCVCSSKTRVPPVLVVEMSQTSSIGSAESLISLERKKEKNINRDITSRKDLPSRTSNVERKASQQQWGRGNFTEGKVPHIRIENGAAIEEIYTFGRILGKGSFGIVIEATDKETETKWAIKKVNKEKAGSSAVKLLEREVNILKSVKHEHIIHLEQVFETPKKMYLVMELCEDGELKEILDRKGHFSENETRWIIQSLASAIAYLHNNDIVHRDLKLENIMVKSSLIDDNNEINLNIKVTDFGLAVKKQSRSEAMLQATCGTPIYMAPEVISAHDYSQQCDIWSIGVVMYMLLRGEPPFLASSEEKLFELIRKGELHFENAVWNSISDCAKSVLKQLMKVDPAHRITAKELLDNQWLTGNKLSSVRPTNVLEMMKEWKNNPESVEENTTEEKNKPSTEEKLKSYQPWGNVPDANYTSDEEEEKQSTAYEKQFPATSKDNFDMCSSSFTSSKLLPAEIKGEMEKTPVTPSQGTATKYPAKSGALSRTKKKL

Consider `O=C1NC(=O)c2cc(Nc3ccc(F)cc3)c(Nc3ccc(F)cc3)cc21`, for which the residual activity stood at 95% in [1]; 72% in [2]; 98% in experiment [3]; 89% in experiment [4]; 108% in experiment [5]; 76% in experiment [6]. Also, the residual activity came out at 97% in [7]; 67% in experiment [8]; 96% in experiment [9]; 98% in experiment [10]; 0% in experiment [11]; 102% in [12]. For the same molecule, the residual activity in experiment [13] is 93%; in experiment [14] it was 96%; in experiment [15], 95%; in [16] it was 95%; in [17], 101%; in experiment [18], 97%. For the same molecule, the residual activity worked out at 96% in experiment [19] and 118% in experiment [20].
For the molecule `c1ccc2c(-c3ccncc3)c[nH]c2c1`, the residual activity in experiment [1] was determined as 96%; in [2] it was 98%; in experiment [3], 103%; in experiment [4] it was 93%; in experiment [5] it was 102%; in experiment [6], 45%. For the same molecule, the residual activity turned out to be 92% in experiment [7]; 24% in [8]; 54% in experiment [9]; 79% in experiment [10]; 85% in experiment [11]; 108% in experiment [12]. The residual activity came out at 108% in [13]; 89% in [14]; 97% in experiment [15]; 98% in [16]; 93% in experiment [17]; 107% in [18]. The residual activity in experiment [19] came to 94%.
As to `CCC(=O)Nc1ccc2ncnc(Nc3cccc(Br)c3)c2c1`, the residual activity in experiment [1] is 91%; in experiment [2] it was 88%; in experiment [3], 100%; in experiment [4], 102%; in [5], 107%; in [6], 114%. Further, the residual activity is 105% in experiment [7]; 77% in [8]; 95% in [9]; 68% in [10]; 13% in experiment [11]; 102% in experiment [12]. Moreover, the residual activity in experiment [13] was determined as 98%; in [14] it was 89%; in experiment [15], 74%; in experiment [16] it was 91%; in experiment [17] it was 98%; in [18] it was 104%. The residual activity in experiment [19] was found to be 98%; in experiment [20] it was 125%.
For `CO[C@@H]1[C@H](N(C)C(=O)c2ccccc2)C[C@H]2O[C@]1(C)n1c3ccccc3c3c4c(c5c6ccccc6n2c5c31)C(=O)NC4`, the residual activity in [1] stood at 86%; in [2], 98%; in experiment [3], 92%; in experiment [4], 77%; in experiment [5] it was 57%; in experiment [6], 18%. Moreover, the residual activity came out at 80% in experiment [7]; 46% in experiment [8]; 78% in [9]; 4% in experiment [10]; 2% in experiment [11]; 78% in [12]. Further, the residual activity in experiment [13] came out at 55%; in experiment [14], 64%; in [15], 48%; in [16], 25%; in experiment [17], 13%; in experiment [18], 100%. Further, the residual activity in experiment [19] was 86%; in experiment [20], 2%.
For the molecule `O=C1NC(=O)c2c1c1c3ccccc3[nH]c1c1[nH]c3cc(Br)ccc3c21`, the residual activity in experiment [1] was determined as 105%; in experiment [2] it was 107%; in experiment [3], 101%; in [4], 94%; in experiment [5], 44%; in [6], 50%. The residual activity in [7] was 64%; in experiment [8], 69%; in experiment [9], 78%; in [10] it was 111%; in [11] it was 83%; in experiment [12] it was 82%. Further, the residual activity in experiment [13] was 96%; in experiment [14] it was 83%; in experiment [15], 77%; in experiment [16], 94%; in [17], 88%; in [18] it was 93%. The figures for the residual activity in experiment [19] and in [20] were 94% and 104%, respectively.
Take `Oc1n[nH]c2nnc(-c3c(-c4ccccc4)nn4ccccc34)cc12`: the residual activity in [1] was determined as 94%; in experiment [2], 91%; in experiment [3], 96%; in experiment [4] it was 96%; in experiment [5], 69%; in experiment [6] it was 86%. Further, the residual activity was 96% in [7]; 80% in experiment [8]; 81% in [9]; 109% in experiment [10]; 89% in experiment [11]; 97% in experiment [12]. In addition, the residual activity in experiment [13] was 96%; in experiment [14], 101%; in experiment [15], 98%; in experiment [16], 95%; in [17], 86%; in experiment [18], 97%. Besides, the values for the residual activity in [19] and in experiment [20] were 99% and 106%, respectively.
